Compound activity from PubChem BioAssay.
Lassa entry inh – blocks Lassa virus binding to or entry into cells; Lassa virus pseudotype entry inhibition, cell reporter; Potency, µM (doses to about 37.9 µM), for inactives: top-dose activity change, negative = inhibition, actives largely listed as inhibitors; 300,000 tested, 1.2% active; calls by dose curve; tested in HEK293 cells; also: nearly all actives have a fitted effect of over 50% in size
VACV Venus inh – inhibitors of vaccinia virus (Venus reporter); 330,000 tested, 0.46% active; AID 720580; Vaccinia virus Venus reporter expression, fluorescence; Potency, µM (titrated, usually from 36.5 µM), inactives show top-dose activity change, negative = inhibition, actives largely listed as inhibitors; calls by dose curve; tested in A549 cells; also: nearly all actives have a fitted effect of over 30% in size
FMDV inh – foot and mouth disease virus antiviral activity; AID 1159524; Potency, µM (highest dose often 57.9 µM), inactives show at the highest dose activity change, negative = inhibition, actives largely listed as inhibitors; 410,000 tested, 1.2% active; FMDV antiviral cell-based qHTS; calls by dose curve; tested in HEK293T cells; also: read-out not given here; nearly all actives have a fitted effect of over 45% in size
Sm TGR block – inhibitors of Schistosoma mansoni thioredoxin glutathione reductase; Q962Y6; purified TGR, DTNB reduction, TNB absorbance 405 nm; Potency, µM (highest dose often 114 µM), inactives show top-dose activity change, negative = inhibition, most hits filed as inhibitors; 360,000 tested, 3% active; AID 485364; active = well fitted inhibition curve with a large enough effect; inconclusive = small, poorly fitted or top-dose-only effect; inactive = no such curve, though single readings can be large or run the other way; also: nearly all actives have a fitted effect of over 60% in size
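TGR 20 nM + NADPH 100 uM (dispensed conc.), cpd preinc 15 min RT; start with NADPH (500 uM addition) then DTNB (15 mM addition). Kinetic TNB absorbance, 405 nm filter. Four-parameter Hill fit across titration.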
MARV entry inh – inhibitors of Marburg virus binding or cell entry | Potency, µM (doses to about 37.8 µM), for the others: at the highest dose activity change, negative = inhibition, actives largely listed as inhibitors | Marburg virus pseudotyped entry inhibition, cell reporter | AID 540276 | 300,000 tested, 1.8% active; calls by dose curve; tested in HEK293 cells
VACV mCherry inh – inhibitors of vaccinia virus infection (mCherry reporter signal); Vaccinia virus mCherry reporter infection, fluorescence; AID 720579; 310,000 tested, 0.63% active; Potency, µM (series often up to 36.5 µM), inactives show at the highest dose activity change, negative = inhibition, hits mostly inhibitors; calls by dose curve; tested in A549 cells; also: nearly all actives have a fitted effect of over 35% in size
The depositor's hits bear a star; i = inactive; ? = inconclusive; / = no result given; [ ] = another dose, or the depositor's remark. The list is not random: actives were taken first. Their share in the collection is about 5.4%. % is scaled to controls: 0 for no effect and ±100 for the full control effect; potency is read from the fitted curve at half-maximal effect.

SMILES	Lassa entry inh	VACV Venus inh	FMDV inh	Sm TGR block	MARV entry inh	VACV mCherry inh
COc1nc(Nc2ccc(O)cc2)nc(OC(C(F)(F)F)C(F)(F)F)n1	?	/	?	-5.3%	9.3%	/
N#Cc1ccc(-c2ccc(C3Nc4ccccc4C(=O)N3O)o2)cc1 (stereo not drawn)	/	/	-17.3%	5.01µM*	/	/
COc1ccc(C(=O)c2nc3ccccc3n2C(C)C)cc1OC	/	/	-15.4%	28.0%	/	/
CCN(CC)CCCNC(=O)c1cc(-c2ccccc2)c(N2CCCCC2)s1	15.8µM*	-17.0%	?	8.8%	?	-19.4%
CCOC(=O)c1cc(-c2ccccc2)n(-c2cccc(C(=O)Nc3cccc(F)c3)c2)c1C	-21.7%[46.1 µM]	-5.6%	-13.6%	5.5%	/	-13.0%
CCN(CC)C(=O)c1c(C)[nH]c(=S)c(C#N)c1-c1ccco1	-12.1%	8.2%	-11.8%	14.1µM*	-4.5%[46.1 µM]	9.5%
CCCCC/C=C\C/C=C\C/C=C\C/C=C\CCCC(=O)O	/	-9.9%[3.33 µM]	?	17.8µM*	/	-16.8%[3.33 µM]
CCC(C)Sc1cccc(-c2nc3ccc(Cl)cn3c2NCc2ccccc2)c1 (stereo not drawn)	/	?	-8.0%	-7.1%	/	?
NC1=NC(=O)/C(=C/c2cccc(-c3ccc(S(N)(=O)=O)cc3)c2)S1	/	-4.5%	-12.5%	10µM*	/	i
Cc1cccc(-n2cnc(C(=O)NNC(=S)Nc3ccc(Cl)cc3)c2)n1	?	-2.5%	-0.7%	1.1%	11.2µM*	?
CN(C(=S)Nc1ccc(Oc2ccccc2)cc1)c1ccc(O)cc1	6.1%	-15.5%	?	39.8µM*	?	-2.3%
Cc1cc(Cl)ccc1OC(C)C(=O)N1CCCN(C(=O)C(C)Oc2ccc(Cl)cc2C)CC1 (stereo not drawn)	?	?	28.2µM*	-26.9%	?	?
CC(=O)Nc1sc(N/N=C/c2ccccc2)nc1-c1ccc(C)cc1	14.1%	-15.5%	36.5%	8.1%	6.4%	-25.1%
CCc1c(C)c2ccc(O)c(CN3CCN(c4ccccc4)CC3)c2oc1=O	?	-16.6%	?	-3.6%	?	-18.8%
CCc1c(C)nc2ncnn2c1Nc1ccc(C)cc1	-1.4%	-20.7%	-24.2%	?	?	-10.5%
COc1ccc(Cl)cc1NC(=O)CSc1nc(-c2ccccc2)c2ccccc2n1	18.1%[46.1 µM]	-6.0%	-25.7%	1.5%	0.2%[46.1 µM]	-2.7%
Cn1c(OCc2cccnc2)nc2c1c(=O)n(Cc1ccc(Cl)cc1)c(=O)n2C	16.4µM*	/	?	/	?	/
Cc1ccc2c(Cl)cc(Cl)c(OCC(=O)N3CCCC3)c2n1	8.8%	-7.9%	-10.6%	39.8µM*	15.2%	i
O=S(=O)(c1ccccc1)N1CCC[C@@]2(CCN(c3cccc(-c4ccccc4)c3)C2)C1	/	/	-13.5%	/	/	/
CC(C)C(=O)N1CCN(c2ccc(NC(=O)c3ccc([N+](=O)[O-])o3)cc2Cl)CC1	?	?	25.1µM*	0.0%	?	?
Cc1cc(C)c(NC(=O)c2ccc(CN3CCc4ccccc4C3)cc2)c(C)c1	15.8µM*	?	?	-13.8%	?	/
CCOc1cc(/C=C/C(=O)c2ccc(OC)c(CN3CCOCC3)c2)cc(Br)c1O	?	184.4%	-2.6%	?	?	11.2µM*
CC1=C(/C=C/C(C)=C/C=C/C(C)=C/C(=O)O)C(C)(C)CCC1	29.3%	-22.7%	?	35.5µM*	?	-2.6%
CCN(CC)C(C)C(=O)Nc1c2c(cc3c1CCC3)CCC2 (stereo not drawn)	-12.6%	-4.4%	-17.6%	?	14.6µM*	i
Cc1ccc(NC(=O)COC(=O)/C=C/c2cccs2)cc1	9.0%	-8.9%	-3.1%	-8.3%	24.5%	i
SMILES	Lassa entry inh	VACV Venus inh	FMDV inh	Sm TGR block	MARV entry inh	VACV mCherry inh
O=C1NC(=O)[C@H](c2cn(-c3ccccc3)nc2-c2ccc(F)cc2)N1	/	/	/	/	1.6%	/
Cc1ccc(S(=O)(=O)c2nc(-c3ccc(Cl)cc3)oc2N2CCCCCC2)cc1	1.3%[46.1 µM]	3.0%	24.8%	39.8µM*	?	-7.0%
O=S(=O)(N[C@H]1C[C@@H](NS(=O)(=O)OCC(Cl)(Cl)Cl)C2CCCCC21)OCC(Cl)(Cl)Cl (stereo partly drawn)	/	10µM*	?	-18.9%	/	?
O=C1CC(N2CC=C(c3ccc(F)cc3)CC2)C(=O)N1c1ccc(F)cc1 (stereo not drawn)	1.7%	/	-1.4%	14.1µM*	4.4%	/
Cc1cc2ccccc2n1CCNC(=O)c1ccccc1	7.94µM*	58.7%	?	-21.4%	?	/
COc1ccc2oc(=O)cc(CN3CCN(c4ccccc4F)CC3)c2c1	?	?	?	1.1%	0.2%[46.1 µM]	-24.2%
CCn1c2ccccc2c2cc(NC(=O)COC(=O)c3ccc(O)cc3)ccc21	?	?	-13.8%	-0.5%	?	11.2µM*
Fc1ccc(CNc2cc(-c3ccccc3)nc3nncn23)cc1	2.9%[46.1 µM]	-9.3%	?	-2.9%	?	-10.8%
Cc1csc2ncnc(NC3CCN(Cc4ccccc4)CC3)c12	-21.6%[46.1 µM]	0.0%	-22.4%	4.7%	10µM*	-0.7%
CC(=O)c1cccc(NC(=O)C(C)OC(=O)c2cccc(S(=O)(=O)N3CCN(C)CC3)c2)c1 (stereo not drawn)	/	/	-3.0%	50.1µM*	/	/
COc1ccc(Oc2nc3c(c(=O)n(Cc4ccccc4Cl)c(=O)n3C)n2C)cc1	?	4.3%	0.0%	-1.2%	0.6%[46.1 µM]	-13.7%
COc1ccc(-c2nc(CS(=O)CC(=O)NC3CCCCC3C)c(C)o2)cc1 (stereo not drawn)	22.6%[46.1 µM]	-12.5%	16.3%	?	11.6%[46.1 µM]	i
C=CCn1c(SCc2nc3ccccc3nc2C)nnc1-c1ccoc1C	12.8%	-8.7%	-21.9%	44.7µM*	17.1%[46.1 µM]	-12.7%
Cn1cc(-c2coc3c(C(=O)NCc4cccnc4)cccc23)cn1	/	-13.3%	-22.3%	/	/	i
CC(=O)NCCC(=O)Nc1sc2c(c1-c1nc3ccccc3[nH]1)CCCC2	-16.8%	-22.7%	10.7%	0.2%	-6.0%	-14.7%[1.46 µM]
CCN1C(=O)CS/C1=N\S(=O)(=O)c1ccc(Cl)cc1	-4.9%	-3.3%	-15.0%	-3.8%	0.0%[46.1 µM]	9.8%
CCN1CCN(c2cc(C)c3cc(NC(=O)/C=C/c4ccc(OCCC(C)C)cc4)ccc3n2)CC1	25.7%[46.1 µM]	-4.9%[7.34 µM]	?	12.1%	0.2%[46.1 µM]	-0.3%[7.34 µM]
Cc1cccc2sc(NC(=O)C3CCN(S(=O)(=O)c4cc([N+](=O)[O-])ccc4Cl)CC3)nc12	?	?	?	-33.8%	6.31µM*	?
Cc1ccc(CCNC(=O)CCn2nc(-c3ccc(Cl)cc3)ccc2=O)cc1	2.7%[46.1 µM]	-10.5%	-12.0%	-0.5%	/	-12.4%
COc1ccc(NS(=O)(=O)c2ccc3nc(COc4ccc5ccccc5c4)[nH]c3c2)cc1	?	28.2µM*	?	-9.9%	?	?
CC(C)c1ccc(NC(=S)N2CCCC(c3ccc(F)cc3)=N2)cc1	-23.9%[46.1 µM]	0.3%	-10.5%	-13.8%	2.51µM*	-8.1%
CCCN1C(=O)c2[nH]nc(-c3ccccc3O)c2C1c1cccc(OCc2ccccc2)c1 (stereo not drawn)	?	?	-24.5%	23.1%	?	?
